In PubChem BioAssay (NCI):
Several values for one entry are separate records, joined by “and”; a condition that tells them apart may be missing. Identical values can stand only once. Compounds without any hit were thinned out: in the full panel of roughly 83,000, 20% have a hit.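 Single-concentration screen, 48 h exposure, 96-well plates. Endpoint: percent growth. Below 10 = active.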 Activity calls are given as the source filed them.

Test system: MDA-MB-468 breast
Experiment: NCI-60 one-dose screen, 48 h (100 = growth as untreated, 0 = no growth, -100 = all killed)
Details: 10 µM unless noted

Structure (SMILES)	growth
CS(=O)(=O)c1ccc(C(=O)Nc2ccc(Cl)c(-c3ccccn3)c2)c(Cl)c1	3.59% (active)
NCC(=O)CCC(=O)O	100% (inactive)
S=c1nc(-c2ccccn2)c(-c2ccccn2)n[nH]1	108% (inactive)
NC(=O)c1cccc(-n2ccc3cc(NC(=O)Nc4cc(C(F)(F)F)cc(C(F)(F)F)c4)ccc32)n1	40.7% (inactive)
CCc1ccc(CNc2ccc(N3CCOCC3)c(C(=O)O)c2)cc1	101% (inactive)
CN(C)c1ccc(/C=N/NC(=O)c2cccc3ccccc23)c(Cl)c1	-7.38% (active)
COc1ccc2c(c1)c(-c1noc(-c3cn(C)c4ncc(F)cc34)n1)cn2C	73.5% (inactive)
CCOC(=O)c1c(NCC(=O)Nc2cccc([N+](=O)[O-])c2)sc2c1CCCC2	-77.2% (active)
CC1Cc2ccc(OCCN(C)C)cc2C1=O (stereo unspecified)	96.2% (inactive)
COc1ccc([C@H]2c3cc(OC)c(OC)cc3C=C(C=O)C2CO)cc1OC (stereo partly specified)	41% (inactive)
Cc1cc(C)c(O)c(CNCCCNCc2cc(C)cc(C)c2O)c1	7.95% (active)
NNC(=O)c1ccc(-n2nc(-c3ccccc3)c3ccccc32)cc1	38.3% (inactive)
Clc1ncccc1Nc1ccc2nnc(-c3ccncc3)n2n1	99.9% (inactive)
COc1cc2c(cc1-c1c(C)noc1C)ncc1nc(CN3CCOCC3)n([C@H](C)COC(F)F)c12	29.6% (inactive)
CCc1nn2c(-c3ccc(Cl)cc3C)c(-c3cc(OC)c(OC)c(OC)c3)nc2s1	68.2% (inactive)
Nc1n[nH]c2cccc(C#Cc3cccc(C(=O)Nc4cc(CN5CCOCC5)cc(C(F)(F)F)c4)c3)c12	89.7% (inactive)
Cc1ccc(-c2nc(C(Cl)Cl)n3nc(-c4ccccc4)cc3n2)cc1	-21.1% (active)
O=c1nc2sc3nc4ccccc4cc3cc-2s1	124% (inactive)
CC/C(=C\c1ccc(N(C)C)cc1)c1ccncc1	-12.7% (active)
COc1ccc2c(c1)nnc1c3cccnc3[nH]c21	-92.6% (active)
O=S(=O)(O)c1cccc2cccnc12	100% (inactive)
COc1cc2c(c(OC)c1OC)CCC(c1cccc(NC(=O)c3cccc(Br)c3)c1)O2 (stereo unspecified)	75.2% (inactive)
COc1ccc2sc3c(NCCCN(C)C)nc4ccccc4c3c(=O)c2c1	36.2% (inactive)
COc1cc(NS(C)(=O)=O)ccc1Cc1c2ccccc2nc2ccccc12	-14.1% (active)
COc1cc2c(O)n(CCCn3ccnc3)c3c4cnc5cccc(c(=O)c3c2cc1OC)c54	4.34% (active)
CN(C)c1ccc2nc3ccc(=O)cc-3sc2c1	15% (inactive) and 29.5% (inactive)
